# The supplement of paper PMC8371130
# Counter-ions that a name gives are not always drawn.
# Test system: HL-1
# Test: relative cell viability (CellTiter-Glo) vs DMSO control (% of DMSO control); higher = more viable cells
# Outline: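 In 384-well plates, 1000 HL-1 mouse atrial cardiomyocytes per well were plated with compounds at 40, 200, 1000 or 5000 nM in 0.01% DMSO. Hypoxia at 1% O2 for 48 h began one day later and was followed by 24 h of reoxygenation, with parallel plates held in normoxia. CellTiter-Glo luminescence gave cell viability relative to vehicle-treated control cells.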
# [1] = oxygen condition: hypoxia 48 h (1% O2) + reoxygenation 24 h, 40 nM
# [2] = oxygen condition: hypoxia 48 h (1% O2) + reoxygenation 24 h, 200 nM
# [3] = oxygen condition: hypoxia 48 h (1% O2) + reoxygenation 24 h, 1000 nM
# [4] = oxygen condition: hypoxia 48 h (1% O2) + reoxygenation 24 h, 5000 nM
# [5] = oxygen condition: normoxia 72 h, 40 nM
# [6] = oxygen condition: normoxia 72 h, 200 nM
# [7] = oxygen condition: normoxia 72 h, 1000 nM
# [8] = oxygen condition: normoxia 72 h, 5000 nM
SMILES,relative cell viability [1],relative cell viability [2],relative cell viability [3],relative cell viability [4],relative cell viability [5],relative cell viability [6],relative cell viability [7],relative cell viability [8]
CCCC(CCC)C(=O)O [Divalproex sodium],98.3,109,102,111,99.9,106,106,118
C=C1CC[C@H](O)C/C1=C/C=C1\CCC[C@]2(C)[C@@H]([C@H](C)CCCC(C)(C)O)CC[C@@H]12 [Calcifediol],112,106,106,109,103,104,114,117
CCN(CC)C(=O)/C(C#N)=C/c1cc(O)c(O)c([N+](=O)[O-])c1 [Entacapone],101,105,103,108,100,111,103,114
O=C1C(O)=C([C@H]2CC[C@H](c3ccc(Cl)cc3)CC2)C(=O)c2ccccc21 [Atovaquone],98.8,103,113,112,98.2,104,98.5,115
Cc1cc(C)nc(NS(=O)(=O)c2ccc(N)cc2)n1 [Sulfamethazine],102,104,104,112,94.6,104,105,119
C=C1/C(=C\C=C2/CCC[C@]3(C)[C@@H]([C@H](C)CCCC(C)(C)O)CC[C@@H]23)C[C@@H](O)C[C@@H]1O [Calcitriol],90.8,91.2,92.9,91,94.5,92.6,93.6,89.9
COc1cc2nc(N3CCN(C(=O)C4COc5ccccc5O4)CC3)nc(N)c2cc1OC (stereo unspecified) [Doxazosin mesylate],104,107,108,106,105,102,103,114
OC(CCN1CCCC1)(c1ccccc1)C1CCCCC1 (stereo unspecified) [Procyclidine HCl],93.1,89.9,85.4,29.9,101,97.7,82.5,30.6
CN1CCC(=C2c3ccccc3CC(=O)c3sccc32)CC1 [Ketotifen fumarate],108,103,101,113,99.8,100,105,106
COc1ccc2c(c1OC)C(=O)O[C@@H]2[C@H]1c2c(cc3c(c2OC)OCO3)CCN1C [Noscapine HCl],97.5,98,99.1,103,94.9,106,104,109
CC1(C)[C@@H](OC(=O)CCC(=O)O)CC[C@]2(C)[C@H]3C(=O)C=C4[C@@H]5C[C@@](C)(C(=O)O)CC[C@]5(C)CC[C@@]4(C)[C@]3(C)CC[C@@H]12 [Carbenoxolone Sodium],94.3,103,100,108,93.6,102,102,107
CC1=C(CC(=O)O)c2cc(F)ccc2/C1=C\c1ccc([S+](C)[O-])cc1 (stereo unspecified) [Sulindac],104,105,106,61.2,103,101,108,113
C=CCc1cc(OC)c(O)c(C(=O)NCCO)c1 [Alibendol],103,102,108,113,101,104,112,115
Cc1cccc(Nc2ccncc2S(=O)(=O)NC(=O)NC(C)C)c1 [Torsemide],103,102,107,106,106,112,112,105
N[C@@H](Cc1cc(I)c(Oc2ccc(O)c(I)c2)c(I)c1)C(=O)O [Liothyronine Sodium],105,108,111,109,103,102,108,107
COC(=O)C1=C(C#N)NC(C)=C(C(=O)OC(C)C)C1c1cccc([N+](=O)[O-])c1 (stereo unspecified) [Nilvadipine],107,105,96.3,98.7,98.3,98.1,102,108
CS(=O)(=O)c1ccc(C2=C(c3ccccc3)C(=O)OC2)cc1 [Rofecoxib],104,97.5,103,107,105,94.4,107,109
CC(=O)O[C@H]1C[C@@H]2CC[C@@H]3[C@H](CC[C@@]4(C)[C@H]3C[C@H]([N+]3(C)CCCCC3)[C@@H]4OC(C)=O)[C@@]2(C)C[C@@H]1N1CCCCC1 [Vecuronium Bromide],112,118,114,119,112,115,122,124
CN(N=O)C(=O)N[C@@H](C=O)[C@@H](O)[C@H](O)[C@H](O)CO [Streptozotocin],103,103,99.8,109,99.9,109,104,102
CCCN[C@H]1CCc2nc(N)sc2C1 [Pramipexole],103,103,101,108,98.2,98.9,107,108
C[C@@H](NCCCc1cccc(C(F)(F)F)c1)c1cccc2ccccc12,102,102,105,102,95.2,95.9,109,106
O=C1c2cccc3c2[C@H](CCC3)CN1[C@@H]1CN2CCC1CC2 [Palonosetron HCl],103,109,112,97,101,103,86.6,104
